# Compound activity deposited in PubChem BioAssay by National Center for Advancing Translational Sciences (NCATS).
# Most compounds without a hit are left out; they make up all but 3% or so of the library.
# GALK inh = qHTS Assay for Inhibitors of Human Galactokinase (GALK) | P51570 | Purified GALK, Kinase-Glo residual ATP luminescence | Potency, µM (doses to about 57.5 µM), for inactives: at the top dose activity change, negative = inhibition, hits mostly inhibitors | AID 1868, 2009 | 0.007% of 270,000 active; also: % is scaled to controls: 0 for no effect and ±100 for the full control effect
#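 Compounds were pin-transferred into ATP buffer (35 uM final), then GALK plus galactose (5 nM, 100 uM final) was added. After 1 h at room temperature, Kinase-Glo Plus was added and luminescence read after 10 min.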
# Nrf2 ARE act = qHTS of Nrf2 Activators. AREc32 ARE-luciferase reporter (MCF7-derived line), luminescence, 24 h. Potency, µM (top dose mostly 46.1 µM), inactives show at the highest dose activation, most hits filed as activators. 0.31% of 410,000 active; also: % of control where 0% means no effect; nearly all actives have a fitted effect of over 65% in size
#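 AREc32 cells carrying an ARE-driven firefly luciferase, 1000 cells/well in OPTI-MEM with 5% FBS, dosed after overnight attachment and incubated 24 hr at 37 deg C. Steady-Glo luminescence read after 30 min at RT.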
# Nrf2 inh = Nrf2 qHTS screen for inhibitors. Potency, µM (doses to about 46 µM), for inactives: top-dose activity change, negative = inhibition, usual class: inhibitors. A549 ARE-Fluc reporter, luciferase luminescence, 18-24 h. 2.1% of 360,000 active. AID 504444, 2011; also: % is scaled to controls: 0 for no effect and ±100 for the full control effect; nearly all actives have a fitted effect of over 60% in size
#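 Cells were seeded and rested 2 h, then exposed to compounds for 18-24 h. CellTiter-Fluor was read first as a viability measure. BugLite was added 15 min before the final luminescent read of ARE-luciferase activity in A549 cells.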
# A549 viability = Nrf2 qHTS screen for inhibitors: counterscreen for cytotoxicity; A549 ARE-Fluc cells, CellTiter-Fluor viability, 18-24 h; Potency, µM (highest dose often 46 µM), for inactives: top-dose activity change, negative = cytotoxicity, usual class: inhibitors; 0.16% of 390,000 active; also: % is scaled to controls: 0 for no effect and ±100 for the full control effect
#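 A549 ARE-Fluc cells in 5% FBS OPTI-MEM, 5000 cells/well, rested 2 h then exposed to compounds in concentration-response for 18-24 h at 37 °C. Viability by CellTiter-Fluor fluorescence (Ex 405/Em 525) after 30 min; luciferase luminescence (BugLite, 15 min, RT) read afterwards.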
# TrxR1 inh = qHTS Assay for Inhibitors of Mammalian Selenoprotein Thioredoxin Reductase 1 (TrxR1): qHTS; Thioredoxin reductase 1, cytoplasmic (Rattus norvegicus), O89049; recombinant rTrxR1, NADPH fluorescence consumption, selenite substrate; Potency, µM (doses to about 114 µM), inactives show at the top dose activity change, negative = inhibition, most hits filed as inhibitors; 1% of 390,000 active; AID 588453, 2011; also: % is scaled to controls: 0 for no effect and ±100 for the full control effect; nearly all actives have a fitted effect of over 65% in size
# Target sequence (O89049 whole entry, looked up): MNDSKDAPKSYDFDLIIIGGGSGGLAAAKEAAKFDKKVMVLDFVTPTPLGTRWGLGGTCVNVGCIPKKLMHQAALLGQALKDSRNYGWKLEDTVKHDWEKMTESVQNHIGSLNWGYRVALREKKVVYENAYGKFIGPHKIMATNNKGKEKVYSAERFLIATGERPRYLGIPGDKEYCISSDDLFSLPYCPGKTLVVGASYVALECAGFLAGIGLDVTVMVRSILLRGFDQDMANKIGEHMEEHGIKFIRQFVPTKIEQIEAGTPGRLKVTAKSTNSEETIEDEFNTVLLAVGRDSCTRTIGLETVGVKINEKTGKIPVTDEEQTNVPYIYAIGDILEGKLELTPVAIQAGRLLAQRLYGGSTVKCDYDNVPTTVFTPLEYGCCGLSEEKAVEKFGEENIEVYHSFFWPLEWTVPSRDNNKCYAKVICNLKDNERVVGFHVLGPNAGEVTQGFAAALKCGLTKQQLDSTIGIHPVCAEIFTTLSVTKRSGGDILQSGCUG
#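 Rat TrxR1 (90 nM in the dispensed reagent) was pre-reduced with 400 uM NADPH for 5 min at room temperature, then incubated with compound for 15 min. After 400 uM selenite was added, NADPH fluorescence (Ex 340/Em 450 nm) was followed for 8 min.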
# TrxR1 substrate = qHTS Assay for Substrates of Mammalian Selenoprotein Thioredoxin Reductase 1 (TrxR1): qHTS | Thioredoxin reductase 1, cytoplasmic (Rattus norvegicus), O89049 | purified TrxR1 substrate turnover, NADPH consumption readout | Potency, µM (highest dose often 114 µM), for the others: top-dose activity change, negative = substrate turnover | 0.01% of 390,000 active | AID 588456, 2011; also: % is scaled to controls: 0 for no effect and ±100 for the full control effect; nearly all actives have a fitted effect of over 50% in size
#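 Rat TrxR1, dispensed at 90 nM, was prereduced with 400 uM NADPH (final) for 5 min at ~22 deg C, then incubated with compound 15 min before 400 uM selenite. A first-read NADPH fluorescence drop versus no-compound background flagged substrates.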
# Active calls of the source: *; ? = inconclusive; nt = no result given; [ ] = dose if it differs, or a comment. Calls follow the shape of the dose curve; as a rule, active = well fitted curve in the direction sought with a large enough effect; inconclusive = small, poorly fitted or top-dose-only effect, or another doubt; inactive = no such curve, though single readings can be large; an effect the other way counts as inactive or inconclusive. Potency is read from the fitted curve at half-maximal effect.
SMILES,GALK inh,Nrf2 ARE act,Nrf2 inh,A549 viability,TrxR1 inh,TrxR1 substrate
CCc1nc2nc(C)cc(Nc3cc(Cl)ccc3OC)n2n1,nt,4.7%,?,0.3%,2.8%,1.8%
Oc1c(C(Nc2cccnc2)c2ccc(C(F)(F)F)cc2)ccc2cccnc12 (centres undefined),nt,nt,nt,nt,?,-6.3%
Cc1ccc(-n2nc3c(=O)n(CC(=O)NCCCc4ccccc4)nc(C)c3c2C)cc1,0.2%,-0.1%,?,-5.3%,3.6%,0.4%
O=S(=O)(c1ccc2c(c1)OCCO2)N1CCN(S(=O)(=O)c2ccccc2Cl)CC1,nt,nt,16.4%,3.8%,nt,nt
O=c1oc2ccccc2cc1-c1csc(Cc2nc(-c3ccc(Cl)cc3)cs2)n1,0.0%,0.0%,20.6µM*,-1.4%,3.4%,3.4%
COc1ccc(N(Cc2ccccc2)C(=O)c2nc(S(C)(=O)=O)ncc2Cl)cc1,nt,?,?,?,1µM*,7.2%
CC(CNC(=O)c1nnc(Cc2ccc(F)cc2)o1)c1ccccc1 (centres undefined),nt,0.4%,21.5%,9.0%,39.9%[11.4 µM],10.9%[11.4 µM]
CCOC(=O)c1cccc(NC(=O)c2cc3cc4cc(OC)ccc4nc3s2)c1,nt,0.2%,23.1µM*,?,10.9%,-1.0%
O=C1CCc2cc(S(=O)(=O)Nc3cccc(-c4ccccc4)c3)ccc2N1,nt,nt,?,-5.3%,nt,nt
Cc1nnc(Sc2nc3ccccc3o2)c2ccccc12,-2.1%,?,?,9.6%,8.91µM*,-1.1%
CC(=O)N1c2ccccc2Oc2cc3ccccc3cc21,0.6%,?,14.9%,-5.9%,4.9%[57.1 µM],5.4%[57.1 µM]
CC(=O)c1sc(C(C)(C)C)cc1NC(=O)/C=C/C(=O)O,-0.3%,15.8µM*,-19.5%,-0.6%,-6.0%,-7.5%
COc1cccc(OC)c1-c1cc(CCCc2cc(-c3c(OC)cccc3OC)nc3ccccc23)c2ccccc2n1,nt,nt,nt,nt,-3.3%,-0.8%
Cc1csc2c(=O)sc(NC(=O)c3ccc(F)cc3)nc12,4.0%,?,4.5%,0.9%,8.8%[57.1 µM],10.7%
COc1ccccc1OCC(=O)Nc1nnc(-c2ccco2)s1,-3.3%,11.2µM*,6.9%,11.3%,?,-6.6%
CCc1ccccc1S(=O)(=O)Cc1ccc(C(=O)NCCc2ccc(Cl)cc2)o1,nt,3.3%,23.1µM*,?,-1.0%,0.1%
Cc1nc(-c2coc3cc(O)c(C)cc3c2=O)cs1,2.2%,2.1%,10.3µM*,-6.6%,-1.3%,2.9%
CCOC(=O)c1c(-c2ccc(C)o2)csc1NC(=S)NC(=O)N(C)C,3.8%,13.9%,nt,8.0%,11.2µM*,-2.1%
Cc1ccc(-c2cc(-c3ccco3)c3c(N)c(C(=O)NN)oc3n2)cc1,4.8%,5.4%,8.2µM*,-19.0%,-6.8%,-11.4%
Cc1oc(-c2ccc(Cl)cc2)nc1CS(=O)CC(=O)NCc1ccccn1 (centres undefined),-3.6%,-0.3%,9.6%,0.7%,17.8µM*,-2.6%
COc1ccc(C(C(=O)NC(C)(C)C)N(C[C@H]2CC[C@@H]([C@@H]3CC[C@H](CO)O3)O2)C(=O)c2ccccc2)cc1 (some centres undefined),nt,-0.9%,7.5%,-3.5%,17.7%,3.1%
COc1cc(C2CC(=O)c3cnc(N4CCN(Cc5ccccc5)CC4)nc3C2)cc(OC)c1OC (centres undefined),-0.1%,0.0%,?,?,20.2%[57.1 µM],-5.1%[57.1 µM]
CCOc1ccc(CCNC(=O)C(CC(C)C)N2Cc3ccccc3C2=O)cc1OCC (centres undefined),nt,-0.9%,?,-7.7%,0.4%,-2.9%
CNC(=S)N(CCc1c(C)[nH]c2ccc(C)cc12)Cc1cc(OC)c(OC)c(OC)c1,nt,0.0%,23.1µM*,?,-7.4%,-3.8%
CC(=O)c1c(C)[nH]c(C(=O)OCC(=O)Nc2ccc(C)cc2[N+](=O)[O-])c1C,0.1%,8.3%,5.8µM*,-17.2%,-1.4%,-9.7%
SMILES,GALK inh,Nrf2 ARE act,Nrf2 inh,A549 viability,TrxR1 inh,TrxR1 substrate
O=S1(=O)N=C(Oc2cccc(Cl)c2)c2ccccc21,nt,nt,-4.0%[65.3 µM],-0.7%[65.3 µM],nt,nt
CC1(C)CC(=O)C(CS(=O)(=O)c2ccccc2)=C(Cl)C1,5.8%,?,4.8%,-0.7%,28.2µM*,4.2%
Cc1ccc(C(=O)NNC(=S)NC(=O)c2ccccc2)cc1,nt,3.9%,16.4µM*,?,-13.0%[57.1 µM],-0.9%[57.1 µM]
COC(=O)c1scc(C)c1NC(=O)c1ccccc1F,1.9%,12.6µM*,?,2.4%,-1.2%[57.1 µM],-3.9%[57.1 µM]
NCC1OC(O[C@H]2[C@H](O)[C@@H](OC3C(O)C(N)CC(N)C3OC3OC(CO)C(O)C(O)C3N)O[C@@H]2CO)C(N)C(O)C1O (some centres undefined),nt,nt,nt,nt,10.4%[57.1 µM],7.6%[57.1 µM]
COc1ccc(-n2nc3cc(C)c(NC(=O)Cc4ccc(Cl)cc4)cc3n2)cc1,nt,2.0%,3.6%,-3.4%,18.0%,6.3%
CCOC(=O)c1c(Nc2ccc(C)cc2)nnc(-c2ccccc2)c1-c1ccccc1,nt,1.0%,18.4µM*,-14.5%,9.6%,-2.3%
CC(C)C[C@@H]1NC(=O)[C@H](Cc2ccccc2)N(C)C(=O)[C@H](C)NC(=O)c2ccccc2NC(=O)[C@H](Cc2ccc(O)cc2)N(C)C1=O,1.5%,4.0%,23.1µM*,?,-1.6%,-5.0%
CCOC(=O)c1ccc(NC(=O)c2cnn(-c3ccc(C)cc3C)c2C2CCN(C(=O)OC(C)(C)C)CC2)cc1,nt,-1.0%,-23.1%,0.6%,31.5%,-4.5%
COc1ccc(-c2noc(CSc3nc4ccccc4[nH]3)n2)cc1OC,nt,0.8%,20.6µM*,-10.8%,6.1%,-6.5%
Cc1cc(C)nc(SCc2nnc(SCC(=O)NCc3ccco3)n2-c2ccccc2)n1,2.3%,0.0%,-18.9%,-7.9%,50.1µM*,-2.0%
C=CCN1C(=O)N/C(=C/c2ccc(C)o2)C1=O,-0.5%,?,-20.0%,-7.9%,50.1µM*,-8.8%
COc1ccc(Cn2c(C(=O)O)c(CNC3CCCCC3)c3ccc(C)cc32)cc1,nt,4.1%,-11.9%,?,8.1%,1.0%
CC(C)C(NC(=O)c1ccccc1)C(=O)OCC(=O)N1CCCC1 (centres undefined),nt,-0.2%,-0.1%,0.7%,13.3%,-2.1%
CCOc1cccc(C(=O)Nc2ccc3oc(Cc4ccc(Cl)cc4)nc3c2)c1,0.2%,-0.3%,20.6µM*,?,0.1%,-5.1%
COc1ccc2[nH]c3c(N4CCN(Cc5ccc6c(c5)OCO6)CC4)ncnc3c2c1,1.6%,7.5%,?,-16.2%,-10.9%,48.0%
COC(=O)c1cc(NC(=S)NC(=O)c2ccccc2)ccc1N1CCOCC1,6.2%,-0.2%,-12.0%,-5.8%,28.2µM*,-14.9%
